Out of some 5,500 compounds screened, about 2,000 (36%) were called active. Another 18% or so got no clear call; they are omitted. This is one part of the list. Unmarked numbers belong to inactive results. Cut-off read from the data, not from the text of the source: active = normalized growth mostly below about 0.91 (no sharp cut-off); inconclusive = no clear call, values can overlap the other calls; inactive = mostly above about 0.92.
Assay: chemical genetic growth profiling, strain panel (AID 1159580);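 note: tested at 20 µM; growth read once vehicle control cultures reached saturation at 30 °C; 1 = growth at the plate median or of vehicle wells; lower values mean less growth of the strain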
Conditions: S. cerevisiae deletion strains, growth OD
[1] = locus YDL101C, strain DUN1, active compounds read low
[2] = locus YHR030C, strain SLT2, active compounds read low

SMILES: O=C(ON=C1CCCCC1)c1ccc([N+](=O)[O-])cc1
- normalized growth (locus YAR019C, strain CDC15, active compounds read low): 0.949
- normalized growth (locus YBL105C, strain PKC1, active compounds read low): 0.959
- normalized growth (locus YBR135W, strain CKS1, active compounds read low): 0.947
- normalized growth (locus YBR136W, strain MEC1, active compounds read low): 0.956
- normalized growth (locus YBR160W, strain CDC28, active compounds read low): 0.959
- normalized growth (locus YDL017W, strain CDC7, active compounds read low): 0.952
- normalized growth (locus YDL028C, strain MPS1, active compounds read low): 0.95
- normalized growth [1]: 0.954
- normalized growth (locus YDL108W, strain KIN28, active compounds read low): 0.948
- normalized growth (locus YDL132W, strain cdc53, active compounds read low): 0.944
- normalized growth (locus YDL214C, strain PRR2, active compounds read low): 0.849
- normalized growth (locus YDR052C, strain DBF4, active compounds read low): 0.962
- normalized growth (locus YDR054C, strain cdc34, active compounds read low): 0.948
- normalized growth (locus YDR226W, strain ADK1, active compounds read low): 0.948
- normalized growth (locus YDR477W, strain SNF1, active compounds read low): 0.833
- normalized growth (locus YER123W, strain YCK3, active compounds read low): 0.817
- normalized growth (locus YER133W, strain GLC7, active compounds read low): 0.762
- normalized growth (locus YFL009W, strain cdc4, active compounds read low): 0.942
- normalized growth (locus YFL029C, strain CAK1, active compounds read low): 0.938
- normalized growth (locus YFR003C, strain YPI1, active compounds read low): 0.953
- normalized growth (locus YFR019W, strain FAB1, active compounds read low): 0.886
- normalized growth (locus YFR028C, strain CDC14, active compounds read low): 0.942
- normalized growth (locus YGR040W, strain KSS1, active compounds read low): 0.828
- normalized growth (locus YGR052W, strain FMP48, active compounds read low): 0.843
- normalized growth (locus YGR092W, strain DBF2, active compounds read low): 0.889
- normalized growth [2]: 0.576 (active)
- normalized growth (locus YHR079C, strain IRE1, active compounds read low): 0.784
- normalized growth (locus YHR082C, strain KSP1, active compounds read low): 0.901
- normalized growth (locus YHR205W, strain SCH9, active compounds read low): 0.829
- normalized growth (locus YIL147C, strain SLN1, active compounds read low): 0.946
- normalized growth (locus YJL095W, strain BCK1, active compounds read low): 0.771
- normalized growth (locus YJL128C, strain PBS2, active compounds read low): 0.981
- normalized growth (locus YJL157C, strain FAR1, active compounds read low): 0.82
- normalized growth (locus YJR016C, strain ILV3, active compounds read low): 0.953
- normalized growth (locus YJR066W, strain TOR1 (second series), active compounds read low): 0.814
- normalized growth (locus YJR066W, strain TOR1, active compounds read low): 0.838
- normalized growth (locus YKL048C, strain ELM1, active compounds read low): 0.974
- normalized growth (locus YKL067W, strain YNK1, active compounds read low): 0.865
- normalized growth (locus YKL101W, strain HSL1, active compounds read low): 0.881
- normalized growth (locus YKL193C, strain SDS22, active compounds read low): 0.934
- normalized growth (locus YKL203C, strain TOR2, active compounds read low): 0.888
- normalized growth (locus YLR113W, strain HOG1, active compounds read low): 0.69 (active)
- normalized growth (locus YLR133W, strain CKI1, active compounds read low): 0.874
- normalized growth (locus YLR403W, strain SFP1, active compounds read low): 0.783
- normalized growth (locus YML070W, strain DAK1, active compounds read low): 0.819
- normalized growth (locus YMR001C, strain CDC5, active compounds read low): 0.947
- normalized growth (locus YMR205C, strain PFK2 (second series), active compounds read low): 0.876
- normalized growth (locus YMR277W, strain FCP1, active compounds read low): 0.938
- normalized growth (locus YNL006W, strain LST8, active compounds read low): 0.943
- normalized growth (locus YNL020C, strain ARK1, active compounds read low): 0.876
- normalized growth (locus YNL161W, strain CBK1, active compounds read low): 0.941
- normalized growth (locus YNL183C, strain NPR1, active compounds read low): 0.916
- normalized growth (locus YNL207W, strain RIO2, active compounds read low): 0.944
- normalized growth (locus YNL222W, strain SSU72, active compounds read low): 0.948
- normalized growth (locus YNL307C, strain MCK1 (second series), active compounds read low): 0.851
- normalized growth (locus YOL078W, strain AVO1, active compounds read low): 0.937
- normalized growth (locus YOL136C, strain PFK27, active compounds read low): 0.85
- normalized growth (locus YOR061W, strain CKA2, active compounds read low): 0.867
- normalized growth (locus YOR119C, strain RIO1, active compounds read low): 0.877
- normalized growth (locus YOR231W, strain MKK1, active compounds read low): 0.826
- normalized growth (locus YOR329C, strain SCD5, active compounds read low): 0.949
- normalized growth (locus YPL031C, strain PHO85, active compounds read low): 0.78
- normalized growth (locus YPL153C, strain RAD53, active compounds read low): 0.794
- normalized growth (locus YPL204W, strain HRR25, active compounds read low): 0.784
- normalized growth (locus YPL209C, strain IPL1, active compounds read low): 0.952
- normalized growth (locus YPL256C, strain CLN2, active compounds read low): 0.829 (active)
- normalized growth (locus YPR025C, strain CCL1, active compounds read low): 0.948
- normalized growth (locus YPR106W, strain ISR1, active compounds read low): 0.969
- normalized growth (locus YPR111W, strain DBF20, active compounds read low): 0.968
- normalized growth (strain NNK1, active compounds read low): 0.972
- normalized growth (strain TSCII, active compounds read low): 0.936

SMILES: O=[N+]([O-])c1ccc(S(=O)(=O)N2CCCCC2)cc1
- normalized growth (locus YAL013W, strain DEP1, active compounds read low): 0.994
- normalized growth (locus YBR229C, strain ROT2, active compounds read low): 0.985
- normalized growth (locus YCL061C, strain MRC1, active compounds read low): 0.976
- normalized growth [1]: 0.977
- normalized growth (locus YDL134C, strain PPH21, active compounds read low): 1
- normalized growth (locus YDR150W, strain NUM1, active compounds read low): 0.962
- normalized growth (locus YEL061C, strain CIN8, active compounds read low): 0.978
- normalized growth (locus YGR078C, strain PAC10, active compounds read low): 1
- normalized growth (locus YGR229C, strain SMI1, active compounds read low): 1
- normalized growth [2]: 1
- normalized growth (locus YHR087W, strain rtc3, active compounds read low): 0.994
- normalized growth (locus YJL187C, strain SWE1, active compounds read low): 0.982
- normalized growth (locus YJR043C, strain POL32, active compounds read low): 0.992
- normalized growth (locus YJR075W, strain HOC1, active compounds read low): 0.985
- normalized growth (locus YKL190W, strain CNB1, active compounds read low): 1
- normalized growth (locus YLR039C, strain RIC1, active compounds read low): 1.01
- normalized growth (locus YLR058C, strain SHM2 (second series), active compounds read low): 0.997
- normalized growth (locus YLR085C, strain ARP6, active compounds read low): 0.925
- normalized growth (locus YLR262C, strain YPT6, active compounds read low): 1.03
- normalized growth (locus YML094W, strain GIM5, active compounds read low): 0.999
- normalized growth (locus YMR219W, strain ESC1, active compounds read low): 0.989
- normalized growth (locus YMR263W, strain SAP30, active compounds read low): 0.972
- normalized growth (locus YMR307W, strain GAS1, active compounds read low): 0.943
- normalized growth (locus YNL128W, strain TEP1, active compounds read low): 1
- normalized growth (locus YNL153C, strain GIM3, active compounds read low): 0.975
- normalized growth (locus YNL298W, strain CLA4 (second series), active compounds read low): 0.991
- normalized growth (locus YNL322C, strain KRE1, active compounds read low): 0.996
- normalized growth (locus YNR030W, strain Alg12, active compounds read low): 0.989
- normalized growth (locus YPL055C, strain LGE1, active compounds read low): 0.976
- normalized growth (locus YPL241C, strain CIN2, active compounds read low): 0.991
- normalized growth (locus YPR135W, strain CTF4, active compounds read low): 0.938

Source: PubChem BioAssay AID1159580 (chemical genetic matrix, 2015)
